Measured values from the supplement of paper PMC3724861.
Many of the other results were omitted from the sample, so hits are more common in it than they were. The hit rate among all sequences tested is not known here. Unmarked numbers belong to inactive results.

Each sequence was assayed on T1, Caupolican (Caup) homeodomain DNA-binding domain (assay: PBM E-score (8-mer, recovered from the published 9-mer minima) (E-score (dimensionless, -0.5 to 0.5)); Drosophila protein; higher = stronger relative binding preference, active = 0.31 or more).
T1 sequence: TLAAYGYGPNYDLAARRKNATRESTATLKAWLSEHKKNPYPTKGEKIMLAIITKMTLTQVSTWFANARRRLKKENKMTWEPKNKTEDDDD
Procedure: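 Protein binding microarray (PBM): in vitro transcribed/translated Caupolican (Caup) homeodomain DNA-binding domain (residues 214-303) applied at 100 nM to a universal 8-mer PBM array (Agilent AMADID 015681). The 8-mer enrichment score (E-score, range -0.5 to 0.5) was computed, and each 9-mer score is the minimum E-score of its two constituent 8-mers. The E-score is the same for a 9-mer and its reverse complement; 0.31 is the stated binding threshold.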

Sequence | PBM E-score
CTATTGAA | 0.0499
GGCATGGA | -0.0635
ACGTATTG | 0.151
CTCGTGAC | -0.0131
AAAATTAA | 0.0601
AATCCGGC | -0.121
CTACATCA | 0.253
ATAACAAA | 0.205
CGGGCTTC | -0.289
GATGGGGC | -0.192
ACAAACAC | 0.301
CCATGTAG | 0.268
AACATGGA | 0.325 (active)
CCAGTCAG | -0.104
ATGTTTAA | 0.367 (active)
ACCCGTAT | 0.0244
AAACATGG | 0.321 (active)
AAGTTTGC | 0.0221
CGTCAACA | 0.0802
ATGTAGTA | 0.372 (active)
TATTGTCA | 0.225
CGTGCTGA | 0.0459
GTGTTGTA | 0.395 (active)
ATAACATG | 0.424 (active)

Sequence | PBM E-score
TAACTATA | 0.18
CTGTACGC | 0.037
AGCAACAC | 0.186
CAGAAGAG | -0.0491
AATCATGT | 0.42 (active)
AAATCCAG | 0.0354
GAACATCC | 0.295
AACACGGA | 0.31
TAAACATA | ≥ 0.367 (active)
ATCATGTC | ≥ 0.42 (active)
ACTATAAT | 0.162
GTCAATCA | 0.0914
CCTGTTAC | 0.254
TACATGGA | 0.413 (active)
GTCATGGA | -0.0262
CAACAATC | 0.258
AGCAAGAC | 0.0516
ATATGCGA | 0.0126
TATGTAAA | 0.327 (active)
TGTGTTAA | 0.32 (active)
ATGTCATA | 0.4 (active)
GTAAACAA | 0.321 (active)
CTGTGTTA | 0.259
ATTAGTGA | 0.107

Sequence | PBM E-score
AAAGCCCC | -0.238
AGGCTTTC | -0.088
ATGGGAAG | -0.07
ATGTATTG | 0.344 (active)
CGAGTGAA | -0.00479
ATATAACA | 0.372 (active)
GCGCCACA | -0.129
AGATGTAC | 0.299
GCATGCAC | 0.0682
CCTTGTAC | 0.399 (active)
CCAAGATA | 0.106
AAATATGA | 0.164
GAAGTCAA | -0.0438
GGTGGTTA | 0.0166
ATATACAT | 0.367 (active)
CGTGTGTA | 0.283
CTAAATAA | 0.181
AAATGTTC | 0.247
CTTAACAC | 0.226
AAGTTACC | 0.148
CGCCTAAA | -0.117
TCCATGGA | 0.0552
CACGCAAA | 0.0933
CCGAAATC | -0.0715

Sequence | PBM E-score
AGCATGTG | 0.222
TCAACGAA | 0.0771
CCTGTATA | 0.142
ACGCTGTC | 0.0456
CCGCGTCC | -0.087
GCGGGTAA | -0.02
CAATGACC | 0.065
CTGTTATA | 0.187
AGGTAACA | 0.327 (active)
CTCTGGGC | -0.214
CTATAACA | 0.257
CACTACAC | 0.206
CTGTGAAG | -0.0616
ATTTTCCC | -0.00887
ATGTCGTG | 0.316 (active)
ATGACAGG | 0.117
AACATATC | 0.303
AACAACAG | 0.243
GAGGGAGA | -0.155
ACAGTACG | 0.0926
ACAAGTTC | 0.233
ACCTACAA | 0.171
AAGTTACA | 0.261
ATCTACAC | 0.227

Sequence | PBM E-score
ATTAGATG | 0.235
ACGTGTCT | 0.244
CCTGTAAC | 0.176
GAGCATGA | 0.0786
AATGTTGT | 0.368 (active)
ATAGCCTC | -0.0831
GCCATGAC | -0.0484
GTTTGTAA | 0.198
CTGATTAA | 0.162
AGCGAGAC | -0.0966
GACTACAA | 0.222
GGTACAAA | 0.256
CGAGACAA | 0.0948
ATTGTGTA | 0.283
GCTAAGAC | -0.0692
ATAACTTG | 0.197
AAACGTGG | -0.051
CTACACAC | 0.175
ATCTGTAA | 0.15
CATTCCCA | -0.01
GCACAAGA | 0.0557
GATAAGGA | 0.0879
GTCAACCA | 0.0944
ACGACATG | ≥ 0.416 (active)

Sequence | PBM E-score
CGTGTCAA | 0.282
ACAGCGAG | -0.0026
CTGATTTA | 0.138
ATACATGC | 0.374 (active)
CCTGTAAG | 0.127
CCGGGTCA | -0.18
GCATGTCC | 0.31 (active)
ACAGGTAT | 0.203
AATGTATA | 0.271
GTACAAAA | 0.323 (active)
ATCATGCA | 0.103
GTACACAC | 0.331 (active)
ATTGTAAC | 0.308
GGGTCAAA | -0.108
CATATACA | 0.298
GCAGTCGA | -0.135
CTAGAAAA | 0.0157
AGATATTG | 0.0643
CTAACAAC | 0.278
ATGTATCG | 0.337 (active)
CCATGGAC | -0.0492
TGTAGTAA | 0.376 (active)
ACACAGCT | 0.109
TAAGTACA | 0.332 (active)

Sequence | PBM E-score
GGCTTGAA | -0.103
GCCACCAA | -0.183
ATTACACC | 0.259
ACAACTCT | 0.147
CTAGACAA | 0.0936
ACGGCTTG | -0.133
TAACAGCA | 0.145
ACATTACA | ≥ 0.37 (active)
AATGTAGC | 0.0881
AGTTGTAA | 0.279
CAAGTAAG | 0.0621
ATGTTGTG | 0.282
ACATATTA | 0.33 (active)
GCCCTTCC | -0.169
GGCATGCA | 0.0214
CGCATTGA | -0.0262
AACATTGT | ≥ 0.347 (active)
GAGAGCTC | -0.215
GCACATCA | 0.0977
CTGACAAC | 0.281
ATACACAA | ≥ 0.341 (active)
GCCGTATA | 0.0675
ATGTTCAG | 0.295
AGTACGTG | 0.0988

Sequence | PBM E-score
AAAAGCCT | -0.0858
CCGTAAAA | -0.0169
AGTGTATC | 0.186
GTGATGAA | 0.0845
AACAAGCA | 0.308
CTGTCAAA | 0.164
GAGAATCA | -0.0157
ACAAGGTA | 0.335 (active)
AGTTACAT | 0.319 (active)
ATAGACTA | 0.115
CTGTACTA | 0.156
GAATAGTC | -0.00141
CACAACAA | 0.29
AATGTACC | 0.192
AAGTGTAT | 0.144
TATACAGA | 0.217
AGCAACAA | 0.182
ATCTCTGG | -0.00282
GGATGTAA | 0.299
ACGTCAAT | -0.00307
AAACGTGA | 0.0748
GCTTATAC | -0.034
AGTTGTCA | 0.315 (active)
ATAATGCC | 0.0429

Sequence | PBM E-score
CCGTGTCC | 0.218
CCATGTCG | 0.362 (active)
GTGTACTA | 0.34 (active)
GCTAGATA | 0.0474
CAGTTTCG | -0.0432
TCTTGTCA | 0.329 (active)
ATAGCTCA | -0.0365
GCTTGTGA | -0.02
GTAGAGGA | 0.00507
AATACAAC | 0.305
ATGTAACC | 0.275
ACTACAGC | 0.149
AGCGTGTA | 0.355 (active)
GACATCGA | 0.24
ATAACAGC | 0.148
CGCAATAC | 0.0451
ATCTTGTA | 0.375 (active)
ACATGGTC | 0.285
ACGTGTGC | 0.0653
CGCAGAAC | -0.0278
GCCCTGCA | -0.173
TTAGACAA | 0.206
GACAAAAC | 0.137
AGCATGTA | ≥ 0.413 (active)

Sequence | PBM E-score
TAATTATA | 0.234
TAAACGCA | 0.034
ACGTAAGG | -0.042
TCATGGCA | -0.0694
AACATATG | ≥ 0.356 (active)
AACATAAA | 0.286
GTGTCACA | 0.29
CTACATTC | 0.119
CGCATGCC | -0.0847
AACAAGTA | 0.33 (active)
AAACGTGT | 0.31 (active)
AACAAAGA | 0.0783
GATGTACA | 0.404 (active)
GACAAACC | 0.0748
AATGTTAC | 0.277
CACATGTC | 0.387 (active)
